According to PubChem BioAssay (NCATS):
Inconclusive results are not listed. Entries that show only a call come without a potency. The source made the active and inactive calls. Calls follow the shape of the dose curve; as a rule, active = well fitted curve in the direction sought with a large enough effect; inconclusive = small, poorly fitted or top-dose-only effect, or another doubt; inactive = no such curve, though single readings can be large; an effect the other way counts as inactive or inconclusive.

Legend:
[1] = qHTS of pediatric cancer cell lines to identify multiple opportunities for drug repurposing: Confirmatory screen for DAOY cells (AID 1347114); also: nearly all actives have a fitted effect of over 65% in size; also: potency is read from the fitted curve at half-maximal effect
Outline: (§1)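 Viability measured as metabolically active cells via CellTiter-Glo luminescence following 48 hours of compound exposure, 11-point dilutions in confirmatory testing. 500-1,000 cells/well plated 5 hours before dosing; controls were DMSO and 2.3 µM bortezomib.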

[2] = qHTS of pediatric cancer cell lines to identify multiple opportunities for drug repurposing: Confirmatory screen for BT-37 cells (AID 1347117); conditions: BT-37 pediatric cancer cells, viability; activity change, negative = cytotoxic: at 45.9 µM (top of the series); also: nearly all actives have a fitted effect of over 55% in size; also: potency is read from the fitted curve at half-maximal effect
Outline: (§2)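 Cells (500-1,000/well) rested 5 h, then received compounds for 48 h; metabolically active cells were measured by CellTiter-Glo luminescence. Final concentrations spanned up to 46 µM (MIPE, 11-point) or 0.59 nM-46 µM (NPC, 8-point) in primary screens, 11-point in follow-ups.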

[3] = qHTS of pediatric cancer cell lines to identify multiple opportunities for drug repurposing: Confirmatory screen for TC32 cells (AID 1347118);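 also: cells exposed to compound for 48 h before the read; nearly all actives have a fitted effect of over 65% in size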; also: potency is read from the fitted curve at half-maximal effect
Outline: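 Luminescent CellTiter-Glo read-out of metabolically active TC32 cells after 48 h compound exposure. Primary: MIPE 11-point, 0.78 nM–46 µM; NPC 8-point, 0.59 nM–46 µM. Confirmatory: 11-point dilutions.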

[4] = qHTS of pediatric cancer cell lines to identify multiple opportunities for drug repurposing: Confirmatory screen for U-2 OS cells (AID 1347122); also: nearly all actives have a fitted effect of over 65% in size; also: potency is read from the fitted curve at half-maximal effect
Outline: as §2

[5] = qHTS of pediatric cancer cell lines to identify multiple opportunities for drug repurposing: Confirmatory screen for Rh41 cells (AID 1347123); also: nearly all actives have a fitted effect of over 60% in size; also: potency is read from the fitted curve at half-maximal effect
Outline: as §2

[6] = qHTS of pediatric cancer cell lines to identify multiple opportunities for drug repurposing: Confirmatory screen for Rh18 cells (AID 1347125); also: nearly all actives have a fitted effect of over 55% in size; also: potency is read from the fitted curve at half-maximal effect
Outline: as §2

[7] = qHTS of pediatric cancer cell lines to identify multiple opportunities for drug repurposing: Confirmatory screen for Rh30 cells (AID 1347126); also: nearly all actives have a fitted effect of over 55% in size; also: potency is read from the fitted curve at half-maximal effect
Outline: as §2

[8] = qHTS of pediatric cancer cell lines to identify multiple opportunities for drug repurposing: Confirmatory screen for Saos-2 cells (AID 1347127); also: nearly all actives have a fitted effect of over 60% in size; also: potency is read from the fitted curve at half-maximal effect
Outline: as §2

[9] = qHTS of pediatric cancer cell lines to identify multiple opportunities for drug repurposing: Confirmatory screen for SK-N-SH cells (AID 1347129);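 also: cells exposed to compound for 48 h before viability read; nearly all actives have a fitted effect of over 60% in size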; also: potency is read from the fitted curve at half-maximal effect
Outline: as §2

[10] = system: Zika virus NS2B-NS3 protease; assay: Primary screen GU AMC qHTS for Zika virus inhibitors (AID 1347154); also: nearly all actives have a fitted effect of over 70% in size
Outline: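 Fluorogenic AMC-substrate cleavage by noncovalent NS2B-NS3 protease complex (25 nM, pH 8.0 Tris buffer with Tween 20) followed for 15 minutes at room temperature (~20% conversion). Percent inhibition from ex340/em450 signal change, fitted by 4-parameter Hill equation.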

[11] = qHTS of pediatric cancer cell lines to identify multiple opportunities for drug repurposing: Confirmatory screen for SJ-GBM2 cells (AID 1347116); also: nearly all actives have a fitted effect of over 60% in size; also: potency is read from the fitted curve at half-maximal effect
Outline: as §1

[12] = qHTS of pediatric cancer cell lines to identify multiple opportunities for drug repurposing: Confirmatory screen for RD cells (AID 1347124);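 also: cells exposed to compound for 48 h before viability readout; nearly all actives have a fitted effect of over 65% in size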; also: potency is read from the fitted curve at half-maximal effect
Outline: as §2

[13] = qHTS of pediatric cancer cell lines to identify multiple opportunities for drug repurposing: Confirmatory screen for NB-EBc1 cells (AID 1347115);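 also: cells exposed to compound for 48 h before the viability read; nearly all actives have a fitted effect of over 45% in size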
Outline: as §2

[14] = qHTS of pediatric cancer cell lines to identify multiple opportunities for drug repurposing: Confirmatory screen for MG 63 (6-TG R) cells (AID 1347119); also: nearly all actives have a fitted effect of over 55% in size; also: potency is read from the fitted curve at half-maximal effect
Outline: as §2

[15] = qHTS of pediatric cancer cell lines to identify multiple opportunities for drug repurposing: Confirmatory screen for control Hh wild type fibroblast cells (AID 1347121); also: nearly all actives have a fitted effect of over 70% in size
Outline: as §2

[16] = qHTS of pediatric cancer cell lines to identify multiple opportunities for drug repurposing: Confirmatory screen for OHS-50 cells (AID 1347128); also: potency is read from the fitted curve at half-maximal effect
Outline: as §2

Row | SMILES | Potency [1] | Potency [2] | Potency [3] | Potency [4] | Potency [5] | Potency [6] | Potency [7] | Potency [8] | Potency [9] | Potency [10] | Potency [11] | Potency [12] | Potency [13] | Potency [14] | Potency [15] | Potency [16] | activity change, negative = cytotoxic [2]
1 | COc1cc([C@@H]2c3cc4c(cc3[C@@H](O[C@@H]3O[C@@H]5CO[C@@H](c6cccs6)O[C@@H]5[C@H](O)[C@@H]3O)[C@H]3COC(=O)[C@H]23)OCO4)cc(OC)c1O | 5.22 µM (active) | 0.261 µM (active) | 0.131 µM (active) | 2.33 µM (active) | 0.585 µM (active) | 1.31 µM (active) | 1.31 µM (active) | inactive | 3.32 µM (active) | inactive | – | – | – | – | – | – | –
2 | C=CC(=O)N1CCc2ccc(-n3c(=O)ccc4cnc5ccc(-c6cnn(C)c6)cc5c43)cc21 | 9.27 µM (active) | – | 5.22 µM (active) | 5.22 µM (active) | 8.27 µM (active) | inactive | 5.22 µM (active) | 5.22 µM (active) | 5.9 µM (active) | inactive | 9.27 µM (active) | 10.4 µM (active) | – | – | – | – | –
3 | O=C(C=CC=Cc1ccc2c(c1)OCO2)N1CCCCC1 | inactive | – | 10.4 µM (active) | – | – | inactive | – | inactive | inactive | – | inactive | inactive | inactive | inactive | inactive | inactive | –
4 | COc1ccc(C(C)=O)c(O)c1 | inactive | inactive | – | – | inactive | inactive | inactive | – | inactive | inactive | – | inactive | – | inactive | – | inactive | –
5 | Cc1[nH]c(C=C2C(=O)Nc3ccccc32)c(C)c1CCC(=O)O | inactive | – | inactive | – | inactive | inactive | – | inactive | inactive | inactive | – | inactive | inactive | inactive | inactive | inactive | –
6 | CC(C)(O)Cn1c(NC(=O)c2ccc(-c3cn[nH]c3)s2)nc2cc(CN3CCOCC3)ccc21 | 2.61 µM (active) | 0.737 µM (active) | 1.31 µM (active) | – | – | 1.31 µM (active) | 0.657 µM (active) | 0.585 µM (active) | – | – | 1.17 µM (active) | 0.827 µM (active) | – | 1.17 µM (active) | – | 0.827 µM (active) | –
7 | CC(C)NC[C@@H](C(=O)N1CCN(c2ncnc3c2[C@H](C)C[C@H]3O)CC1)c1ccc(Cl)cc1 | inactive | – | 4.14 µM (active) | – | – | – | 8.27 µM (active) | 6.57 µM (active) | 16.6 µM (active) | inactive | inactive | – | – | 11.7 µM (active) | inactive | – | –
8 | C#CCC(Cc1cnc2nc(N)nc(N)c2n1)c1ccc(C(=O)N[C@@H](CCC(=O)O)C(=O)O)cc1 (stereo partly specified) | 0.117 µM (active) | – | 0.0414 µM (active) | – | inactive | inactive | inactive | – | – | – | – | 0.233 µM (active) | – | inactive | – | – | –
9 | CCN(CC)Cc1ccc2cc(COC(=O)Nc3ccc(C(=O)NO)cc3)ccc2c1 | inactive | – | inactive | inactive | – | – | inactive | inactive | inactive | inactive | inactive | – | – | inactive | – | – | –
10 | C[C@H]1[C@@H](OC(=O)CCC(=O)O)O[C@@H]2O[C@@]3(C)CC[C@@H]4[C@H](C)CC[C@@H]1[C@@]24OO3 | 23.3 µM (active) | 3.69 µM (active) | 9.27 µM (active) | – | 5.85 µM (active) | – | – | 1.31 µM (active) | – | inactive | 1.17 µM (active) | 1.04 µM (active) | – | 20.8 µM (active) | – | 3.29 µM (active) | –
11 | NC(=O)Nc1sc(-c2ccc(F)cc2)cc1C(N)=O | inactive | – | 5.22 µM (active) | 14.7 µM (active) | – | – | – | – | 14.8 µM (active) | inactive | inactive | – | – | 11.7 µM (active) | inactive | – | –
12 | CCCCC(=O)O[C@]1(C(=O)CO)[C@@H](C)C[C@H]2[C@@H]3CCC4=CC(=O)C=C[C@]4(C)[C@@]3(F)[C@@H](O)C[C@@]21C | inactive | – | – | inactive | inactive | inactive | – | inactive | inactive | inactive | inactive | inactive | – | inactive | inactive | – | –
13 | CS[C@H]1SC[C@@H]2C(=O)N(C)[C@H](C(C)C)C(=O)OC[C@H](NC(=O)c3cnc4ccccc4n3)C(=O)N[C@H](C)C(=O)N(C)[C@@H]1C(=O)N(C)[C@H](C(C)C)C(=O)OC[C@H](NC(=O)c1cnc3ccccc3n1)C(=O)N[C@H](C)C(=O)N2C | 0.0147 µM (active) | – | – | 0.0208 µM (active) | 0.0059 µM (active) | inactive | – | inactive | – | inactive | inactive | – | – | inactive | – | – | 1.7% (active)
14 | COc1ccc(C[C@@H](C)[C@@H](C)Cc2ccc(OC)c(OC)c2)cc1OC | 11.7 µM (active) | – | 4.14 µM (active) | inactive | – | inactive | inactive | – | – | inactive | inactive | – | – | 9.27 µM (active) | – | – | –
15 | CCS(=O)(=O)Nc1ccc2[nH]c(O)c(C(=Nc3ccc(CN4CCCCC4)cc3)c3ccccc3)c2c1 | 16.5 µM (active) | 16.5 µM (active) | 0.0414 µM (active) | – | 0.522 µM (active) | 4.65 µM (active) | 1.65 µM (active) | 0.737 µM (active) | – | inactive | 14.7 µM (active) | 0.737 µM (active) | – | 0.329 µM (active) | – | – | –
